Compound activity as filed in PubChem BioAssay.
CtBP-E1A blk = CtBP/E1A binding inhibition | AlphaScreen GST-E1A/His-CtBP binding, 1536-well; stronger effect = lower value | activity change, % (test concentration not listed) | hit rate 0.49% among 340,000; in the data active = activity change below about -65%; inconclusive = mostly about -30% to -63%
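In 5 uL wells, 23 nL compound meets equimolar GST-E1A and His-CtBP (5X stock 125 nM each) for 2 h, 37 °C. Beads (5X, 50 ug/mL) then 1 h, 37 °C, dark.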
L3MBTL1 block = inhibitors of human L3MBTL1. Q9Y468. AlphaScreen L3MBTL1–H3K9me1 peptide binding. Potency, µM (series often up to 57.1 µM), for the others: top-dose activity, negative = inhibition, actives largely listed as inhibitors. hit rate 0.66% among 230,000. AID 485360; note: potency is the fitted concentration of half-maximal effect; nearly all actives have a fitted effect of over 60% in size
Target sequence (Q9Y468 whole entry, looked up): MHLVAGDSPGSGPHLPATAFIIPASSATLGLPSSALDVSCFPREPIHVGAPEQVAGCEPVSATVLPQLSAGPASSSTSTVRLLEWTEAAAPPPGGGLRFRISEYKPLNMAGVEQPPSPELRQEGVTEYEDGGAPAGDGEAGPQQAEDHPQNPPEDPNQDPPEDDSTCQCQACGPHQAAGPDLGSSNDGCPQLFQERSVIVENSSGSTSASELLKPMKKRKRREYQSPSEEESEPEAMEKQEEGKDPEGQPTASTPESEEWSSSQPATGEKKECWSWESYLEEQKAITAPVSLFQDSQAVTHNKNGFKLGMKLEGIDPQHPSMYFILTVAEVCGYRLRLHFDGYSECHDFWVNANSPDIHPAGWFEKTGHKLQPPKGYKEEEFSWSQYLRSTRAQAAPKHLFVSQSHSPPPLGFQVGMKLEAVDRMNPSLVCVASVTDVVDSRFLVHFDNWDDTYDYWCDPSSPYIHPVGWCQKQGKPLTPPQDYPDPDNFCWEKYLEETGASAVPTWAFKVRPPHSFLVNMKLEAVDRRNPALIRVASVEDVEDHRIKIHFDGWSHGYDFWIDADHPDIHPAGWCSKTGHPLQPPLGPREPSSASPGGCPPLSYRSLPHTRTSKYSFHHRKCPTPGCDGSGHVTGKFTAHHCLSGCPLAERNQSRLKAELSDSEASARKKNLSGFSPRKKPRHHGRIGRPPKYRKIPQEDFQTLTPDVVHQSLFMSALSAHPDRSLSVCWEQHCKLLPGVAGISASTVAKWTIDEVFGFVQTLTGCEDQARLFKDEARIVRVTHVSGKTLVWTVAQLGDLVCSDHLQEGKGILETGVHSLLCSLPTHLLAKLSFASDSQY
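AlphaScreen proximity signal between nickel-chelate acceptor and streptavidin donor beads (final 10 ug/mL) reports binding of 50 nM L3MBTL1 to 75 nM biotin-H3 K9me1 peptide; complex incubated with compounds 30 min at room temperature; cefsulodin titration as control.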
USP2a block = inhibitors of human ubiquitin-specific protease USP2a; hit rate 0.01% among 330,000; Potency, µM (top dose mostly 38.3 µM), inactives show at the top dose activity change, negative = inhibition, hits mostly inhibitors; USP2 core, Ub-CHOP2 coupled fluorogenic reporter, 485/531; AID 463254;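 note: potency is the fitted concentration of half-maximal effect; plate controls were DMSO wells for no effect and full inhibition by NEM control for full effect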
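USP2 core (10nM final) preincubated 30min RT with compound in 20mM Tris-HCl pH 8.0, 2mM CaCl2, 2mM beta-mercaptoethanol, 0.05% CHAPS; 25nM Ub-CHOP2 plus 25nM reporter substrate added, fluorescence (Ex485/Em531) read after 60min.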
uPA generation = cell surface uPA generation inhibition. Potency, µM (titrated, usually from 38.3 µM), inactives show at the highest dose activity change, negative = inhibition, actives largely listed as inhibitors. hit rate 0.31% among 330,000. cell surface uPA generation assay, qHTS; active = well fitted inhibition curve with a large enough effect; inconclusive = small, poorly fitted or top-dose-only effect; inactive = no such curve, though single readings can be large or run the other way; tested in mouse RAW 264.7 cells; note: potency is the fitted concentration of half-maximal effect; nearly all actives have a fitted effect of over 55% in size
Eya2 inh = Eya2 (human) phosphatase inhibition; O00167; hit rate 0.006% among 330,000; AID 488837; recombinant Eya2, OMFP fluorescence dephosphorylation (OMFP is methylfluorescein phosphate); Potency, µM (series often up to 76.9 µM), for the others: at the top dose activity, negative = inhibition, usual class: inhibitors; note: potency is the fitted concentration of half-maximal effect
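Eya2 (0.2 uM) preincubated 10 min at ambient with compound, then OMFP substrate added at 50 uM; 10 min reaction in 50 mM HEPES pH 7.5, 50 mM NaCl, 5 uM MgCl2, 0.05% BSA, 1 mM DTT. Fluorescence read at Ex 485/Em 525 nm.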
Six1-Eya2 inh = blocks human Six1 binding to Eya2 | activity change, % (no concentration beside the values) | AlphaScreen GST-Six1/His-Eya2 binding, biochemical; stronger effect = lower value | hit rate 0.56% among 360,000 | AID 651725; in the data active = activity change below about -65%; inconclusive = mostly about -30% to -63%
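GST-Six1 + His-Eya2 (5X stock: 250/500 nM); Tris pH 8.0, 300 mM NaCl, 0.05% BSA, 0.02% Tween 20; GSH donor/Ni acceptor beads; 1 h 37 °C dark; AlphaScreen readout.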
Active calls of the source: *; ? = inconclusive; . = not tested or not shown; [ ] = dose if it differs, or a comment. This is a sample that favours compounds with a hit; in the whole collection about 1.2% have one here. Unless noted, calls come from the whole dose curve; as a rule, active = well fitted curve in the direction sought with a large enough effect; inconclusive = small, poorly fitted or top-dose-only effect, or another doubt; inactive = no such curve, though single readings can be large; an effect the other way counts as inactive or inconclusive. Unless noted, % is set by controls: 0 for no effect and ±100 for the full control effect.

SMILES	CtBP-E1A blk	L3MBTL1 block	USP2a block	uPA generation	Eya2 inh	Six1-Eya2 inh
CCOC(=O)C1CCN(C(=O)COC(=O)c2oc3ccccc3c2C)CC1	2.1	6.6%	-0.1%	3.7%	0.5%	9.7
CCOc1ccccc1C(=O)NC1CC2CCCC(C1)N2C1CC1 (centres undefined)	3.6	-1.0%	10µM*	2.8%	18.0%	-1.1
CC(=O)c1ccccc1NC(=O)CSc1n[nH]c(=O)n1C1CC1	1.2	2.5%	0.1%	1.5%	6.5%	7.7
CC(C)CNC(=O)COC(=O)c1c2c(nc3ccccc13)/C(=C\c1cccs1)CC2	42.2	.	.	-2.3%	.	42.3
COc1ccc(OC)c(-c2oc3ccccc3c(=O)c2O)c1	1.0	4.3%	-4.3%	-11.4%	2.5%	7.1
CC(C)C1N=C(c2ccc3c(c2)OCO3)CC(c2ccccc2O)N1 (centres undefined)	-3.2	.	-0.9%	10µM*	2.2%	1.8
COc1ccc2nc(C)cc(SCC(=O)N/N=C/c3ccccc3)c2c1	-20.8	3.7%	2.2%	0.0%	0.9%	?
N#Cc1c(Cl)nc(-c2ccncc2)nc1-c1ccccc1	.	.	-0.2%	-2.6%	4.2%	9.2
Cc1cnc(NC(=O)C2(C)CCN2C(=O)C(C)C)s1 (centres undefined)	5.3	.	.	.	.	4.7
O=C(CNC(=O)C12CC3CC(CC(C3)C1)C2)OCc1ccc(F)cc1Cl	9.7	3.3%	3.4%	-5.0%	1.5%	8.7
S=C(Nc1ccccc1)Nc1ccccn1	-1.5	.	.	.	.	-2.0
COc1cc(N=Nc2cccc(S(N)(=O)=O)c2)c2ccccc2c1N	-71.1*	-25.5%	-1.1%	-12.6%	-14.9%	?
COC(=O)c1cc(-c2ccc(NC(C)=O)cc2)nc2ccccc12	0.5	26.1%	-0.7%	-6.6%	-1.6%	8.8
CCCCCCCCN1C(=O)[C@H](CC(=O)NCc2ccc(C)o2)C[C@@]2(C(=O)OCC)CCC=C12	2.8	.	.	.	.	-5.1
O=c1oc2ccccc2c2oc3cc(O)c(O)cc3c12	-12.2	?	-14.5%	-5.7%	-8.5%	-29.7
COc1cccc(NC(=O)c2nc(S(C)(=O)=O)ncc2Cl)c1	-90.3*	.	3.5%	-17.5%	1.9%	24.0
CCCCNc1c(-c2cc3ccccc3o2)nc2nc(C)cc(C)n12	-9.6	.	.	.	.	8.7
COc1cccc(C(=O)Nc2cccc(C(=O)NC3=NN(c4c(Cl)cc(Cl)cc4Cl)C(=O)C3)c2)c1	-80.5*	?	-10.1%	0.0%	-6.5%	-70.9*
COc1ccc2[nH]c3c4c(ccc3c2c1)C(=O)C=CC4=O	-11.6	0.8%	-6.3%	3.16µM*	7.0%	-16.8
Oc1ccc(N=Nc2ccc3c(c2)OCCO3)c2cccnc12	-84.3*	?	-11.6%	6.6%	-9.7%	-76.6*
Cc1[nH][nH]c(=O)c1C(c1ccc(-c2ccc(Cl)cc2Cl)o1)c1c(C)[nH][nH]c1=O	.	.	-0.4%	.	22.7%	.
O=C1/C(=C/C=C/c2ccco2)SC(=S)N1c1ccc(O)cc1	?	4.47µM*	?	-3.1%	-17.7%	?
CCN(CC)S(=O)(=O)c1ccc(N/N=C/c2ccc(O)cc2)nc1	1.9	3.5%	1.1%	-15.1%	14.1%	-7.8
COc1ccc(N(C(=O)C(C)C)S(=O)(=O)c2ccc3ccccc3c2)cc1	22.1	0.4%[2.29 µM]	-1.4%	1.78µM*	-6.5%	-5.7
CCOc1ccccc1N1CCN(C/C=C/c2ccc(N(C)C)cc2)CC1	?	.	-1.1%	-1.4%	17.5%	-76.5*
SMILES	CtBP-E1A blk	L3MBTL1 block	USP2a block	uPA generation	Eya2 inh	Six1-Eya2 inh
Nc1c(C(=O)NCc2ccco2)sc2nc3c(cc12)C(=O)CCC3	-17.9	31.6µM*	0.0%	.	-2.3%	-19.9
CC(C)N1CC(C(=O)Nc2ccc(Cl)c(Cl)c2)CC1=O (centres undefined)	-16.9	3.9%	-1.0%	-8.4%	3.8%	-1.1
O=C(CSc1cccc2cccnc12)N1CCCC1	-91.4*	?	0.6%	1.9%	1.4%	-93.3*
O=Nc1ccc(O)c2ncccc12	.	?	2.3%	?	0.1%	-89.0*
Cc1c(C(=O)N(C)C)sc2nc(-c3ccccn3)[nH]c(=O)c12	-97.0*	.	-0.8%	-6.1%	3.7%	-89.2*
O=C(COc1ccccc1)Nc1nc(-c2ccncc2)cs1	-24.3	.	0.2%	-2.0%	-3.7%	3.5
O=c1c2ccccc2nc(-c2ccco2)n1/N=C/c1ccccc1O	-11.3	6.2%	3.9%	-5.6%	-19.8%	?
COc1cnc(-c2ccccn2)nc1Sc1ccc(F)cc1	-72.5*	?	0.0%	0.5%	0.6%	?
C[C@]12c3[nH]c4ccc(Cl)cc4c3CCN1C(=O)[C@@H](CC(=O)NCCC1=CCCCC1)C[C@@H]2C(=O)N1CCCCC1	3.4	4.0%	4.0%	0.4%	7.0%	-0.8
NC(Cc1ccc(F)cc1)c1csc(Nc2cc(Oc3ccccc3)ncn2)n1 (centres undefined)	-25.8	.	.	.	.	-18.5
CCOC(=O)CCc1c(C)c2ccc(OC3CCCCC3=O)cc2oc1=O (centres undefined)	7.2	.	0.1%	-1.9%	-1.7%	4.3
CCOc1cccc(/C=N/NC(=S)Nc2cc(S(=O)(=O)N3CCOCC3)ccc2N2CCOCC2)c1O	-96.5*	?	-12.2%	-8.3%	-0.7%	-86.6*
COc1ccc(N(C(=O)C(C)C)S(=O)(=O)c2cccs2)cc1	17.7	.	-1.7%	-25.4%	-10.5%	4.4
Oc1ccc(/C=N/NC(=S)Nc2cccnc2)c(O)c1O	-93.4*	.	0.9%	-3.0%	-3.1%	-89.4*
O=C(CSc1cccc2cccnc12)OCC(=O)c1ccc(Br)cc1	-29.0	0.2%	1.3%	-6.5%	1.2%	-14.9
COc1ccccc1/C=N/NC(=O)CSc1cc(C)nc2ccccc12	-3.7	5.0%	-0.9%	-14.1%	1.5%	-6.9
Cc1[nH][nH]c(=O)c1C(c1ccc(-c2cccc(Cl)c2)o1)c1c(C)[nH][nH]c1=O	-17.6	.	0.0%	-1.1%	-1.8%	2.1
Cc1ccc2c(c1)c1n[nH]c(=S)nc1n2CCc1ccccc1	.	.	-0.8%	-2.7%	9.0%	0.0
COc1cccc(N=Nc2ccc(O)c3ncccc23)c1	-96.4*	.	5.4%	6.5%	5.7%	-70.3*
